# Source: PubChem BioAssay (NCI)
# Compounds without any hit were thinned out: in the full panel of roughly 83,000, 20% have a hit.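 Negative percent growth values reflect cell death: -40 means 40% of the cells present at the start died, and -100 means all died.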 A number with no mark means an inactive call. Calls of active or inactive are those of the source. The calls were made as follows: active = growth percent below 10; inactive = the rest.
# Test system: MDA-MB-468 breast
# Test: NCI-60 one-dose screen, 48 h (100 = growth as untreated, 0 = no growth, -100 = all killed)
# Conditions: 10 µM unless noted
row,Structure (SMILES),growth
1,OCCN(CCO)C(=S)S,102%
2,COc1ccc(C(=O)n2nc(/C=C/c3ccc(O)c(OC)c3)cc2/C=C/c2ccc(O)c(OC)c2)cc1,-8.43% (active)
3,Cc1ccc(-c2csc(N/N=C/c3cccs3)n2)cc1,65.1%
4,O=C(/C=C/c1ccc(F)cc1)c1ccc(NC(=O)N2CCN(c3cc4c(cc3F)c(=O)c(C(=O)O)cn4C3CC3)CC2)cc1,68.3%
5,O=C(CSc1nc2sc3c(c2c(=O)n1Cc1ccccc1)CCCC3)N1CCN(c2ccccc2)CC1,106%
6,COc1ccccc1N1CCN(C(CNS(=O)(=O)c2ccc(Cl)cc2)c2cccnc2)CC1 (centres undefined),98.8%
7,N#Cc1ccc(/C=C/c2cn(-c3ccccc3)nc2-c2cccc([N+](=O)[O-])c2)cc1,64.7%
8,O=C(CCCn1c(=O)c2sc3ccccc3c2n2nnc(-c3ccccc3)c12)NCCc1cnc[nH]1,-42.1% (active)
9,COc1ccc2c(c1)C(=O)/C(=C/c1cccnc1)CC2,100%
10,COc1ccc(C(=O)Nc2ncc(Cc3ccccc3Cl)s2)cc1,24.7%
11,Cc1nc(Nc2ccc(S(=O)(=O)Nc3cc(C)on3)cc2)c2ccccc2n1,104%
12,CCOC(=O)c1cc(C(=O)c2ccc(OC)c(OC)c2)n2ccc(/C=C/c3cc[n+](CC(=O)c4ccc(OC)c(OC)c4)cc3)cc12,71.9%
13,CC(=O)OCCC/C(=C\c1ccc2ccccc2c1)[N+](=O)[O-],-55.4% (active)
14,COC(=O)c1c(C(=O)OC)c2ccc3c4ncccc4ccc3n2c1C(=O)c1ccc(C)cc1,79.1%
